Results reported in PMC5540273 (PLoS ONE, 2017).

Tests used:
Details in all cases: concentration: 1 μM, replicates: in singlicate; n = 1
[1] = test system: RPS6KA5(Kin.Dom.2-C-terminal)
[2] = test system: T1, RSK1(Kin.Dom.1-N-terminal)
T1 construct: gene RPS6KA1

[3] = test system: T2, RSK1(Kin.Dom.2-C-terminal)
T2 construct: gene RPS6KA1

[4] = test system: T3, RSK2(Kin.Dom.1-N-terminal)
T3 construct: gene RPS6KA3

[5] = test system: T4, RSK2(Kin.Dom.2-C-terminal)
T4 construct: gene RPS6KA3

[6] = test system: T5, RSK3(Kin.Dom.1-N-terminal)
T5 construct: gene RPS6KA2

[7] = test system: T6, RSK3(Kin.Dom.2-C-terminal)
T6 construct: gene RPS6KA2

[8] = test system: T7, RSK4(Kin.Dom.1-N-terminal)
T7 construct: gene RPS6KA6

[9] = test system: T8, RSK4(Kin.Dom.2-C-terminal)
T8 construct: gene RPS6KA6

S6K1 = test system: S6K1
SBK1 = test system: SBK1
SGK2 = test system: SGK2
SGK3 = test system: SGK3
SGK = test system: SGK
SIK2 = test system: SIK2
SIK = test system: SIK
SLK = test system: SLK
SNARK = test system: T9, SNARK
T9 construct: gene NUAK2

SNRK = test system: SNRK
SRC = test system: SRC
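Also: KINOMEscan kinase panel screen.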

| Structure (SMILES) | %Inh [1] [%] | %Inh [2] [%] | %Inh [3] [%] | %Inh [4] [%] | %Inh [5] [%] | %Inh [6] [%] | %Inh [7] [%] | %Inh [8] [%] | %Inh [9] [%] | %Inh (S6K1) [%] | %Inh (SBK1) [%] | %Inh (SGK2) [%] | %Inh (SGK3) [%] | %Inh (SGK) [%] | %Inh (SIK2) [%] | %Inh (SIK) [%] | %Inh (SLK) [%] | %Inh (SNARK) [%] | %Inh (SNRK) [%] | %Inh (SRC) [%] |
| --- | --- | --- | --- | --- | --- | --- | --- | --- | --- | --- | --- | --- | --- | --- | --- | --- | --- | --- | --- | --- |
| FC(F)(F)c1ccc(-c2cc(-c3c[nH]nc3-c3ccccn3)ccn2)cc1 [GW599550] | 15 | 20 | 7 | 0 | 2 | 12 | 5 | 0 | 42 | 2 | 8 | 9 | 12 | 0 | 0 | 0 | 23 | 10 | 100 | 3 |
| CC(C)(C)OC(=O)NC1CCCN(c2cc(-c3ccc4c(N)n[nH]c4c3)nc(N)n2)C1 (centres unmarked) [GSK2286096] | 0 | 26 | 0 | 27 | 100 | 0 | 0 | 36 | 23 | 2 | 15 | 0 | 44 | 0 | 0 | 0 | 0 | 0 | 3 | 0 |
| O=C(Nc1ccccc1)Nc1ccc(Oc2ccc3nccn3n2)cc1 | 19 | 5 | 0 | 0 | 0 | 6 | 0 | 0 | 0 | 0 | 0 | 0 | 3 | 0 | 0 | 0 | 20 | 0 | 0 | 0 |
| C[C@H]1CC[C@@H](C(=O)Nc2ccccc2)CN1c1cc(-c2ccc3c(N)n[nH]c3c2)nc(N)n1 [GSK2283293] | 0 | 18 | 8 | 0 | 21 | 0 | 9 | 0 | 23 | 0 | 9 | 0 | 7 | 0 | 0 | 0 | 0 | 7 | 0 | 0 |
| Cc1ccc(O)cc1Nc1cc(C(F)(F)F)nc2ccc(-c3ccncc3)cc12 [GW630823] | 9 | 0 | 0 | 0 | 0 | 0 | 5 | 4 | 14 | 0 | 0 | 3 | 0 | 14 | 11 | 4 | 26 | 0 | 0 | 18 |
| Nc1nc(-c2ccc3c(N)n[nH]c3c2)cc(N2CCC[C@@H](C(=O)Nc3ccccc3)C2)n1.O=C(O)C(F)(F)F.O=C(O)C(F)(F)F [GSK2288359] | 6 | 20 | 13 | 0 | 0 | 7 | 0 | 0 | 5 | 0 | 0 | 0 | 8 | 0 | 0 | 0 | 0 | 21 | 0 | 0 |
| Fc1cccc(COc2ccc(Nc3ncnc4sc(-c5ccc[nH]5)cc34)cc2Cl)c1 [GW707818] | 20 | 25 | 8 | 0 | 0 | 0 | 5 | 0 | 5 | 0 | 0 | 0 | 19 | 0 | 0 | 0 | 24 | 15 | 1 | 0 |
| O=C(CCO)NCCn1ccc2ncnc(Nc3ccc(Oc4cccc(C(F)(F)F)c4)c(Cl)c3)c21 | 0 | 0 | 0 | 0 | 0 | 3 | 4 | 0 | 0 | 0 | 0 | 0 | 0 | 0 | 16 | 10 | 37 | 0 | 0 | 0 |
| CC(=O)Nc1n[nH]c2ncc(-c3ccccc3)cc12 [SB-548492] | 0 | 1 | 100 | 20 | 0 | 41 | 0 | 36 | 12 | 50 | 4 | 9 | 14 | 20 | 12 | 14 | 20 | 3 | 1 | 0 |
| FC(F)(F)c1cc(Nc2nccc(-c3c(-c4ccc(Cl)cc4)nn4ncccc34)n2)ccc1Cl [GW829351] | 0 | 0 | 28 | 11 | 0 | 0 | 0 | 0 | 45 | 0 | 0 | 0 | 0 | 0 | 0 | 0 | 0 | 0 | 0 | 0 |
